Source: PubChem (several laboratories)
697 NFkB inh – lowers PMA/ionomycin-induced NF-kB signal in 697 B cells. 697 B-cell NF-kB luciferase reporter, 16 h. inhibition, % at 4 µM. actives 0.33% (n = 330,000). AID 435022; in the data active = inhibition above about 35%
Jurkat NFkB inh – inhibitors of the PMA/ionomycin-induced NF-kB reporter in Jurkat cells; PMA/ionomycin-induced NF-kB luciferase reporter, luminescence; actives 0.53% (n = 330,000); inhibition, % at 4 µM; in the data active = inhibition above about 50%
Gli-Sufu block – Gli-Sufu pathway antagonism; Sufu-KO-LIGHT fibroblasts, Gli luciferase reporter luminescence; inhibition, % at 5 µM; actives 0.74% (n = 340,000); AID 588413;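 active = inhibition above about 55%, limit read from the data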;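 also: 0% = DMSO-treated cells and 100% = wells with medium but no cells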
Mdm2 MdmX PPI – disrupts the human Mdm2-MdmX interaction; O15151+Q00987; SaOS-2 split-luciferase Mdm2/MdmX complementation, luminescence; inhibition, % at 8 µM; actives 3% (n = 330,000); AID 485346;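 active = inhibition of at least 50% at 8 µM in the primary screen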
Target sequence (O15151 whole entry, looked up): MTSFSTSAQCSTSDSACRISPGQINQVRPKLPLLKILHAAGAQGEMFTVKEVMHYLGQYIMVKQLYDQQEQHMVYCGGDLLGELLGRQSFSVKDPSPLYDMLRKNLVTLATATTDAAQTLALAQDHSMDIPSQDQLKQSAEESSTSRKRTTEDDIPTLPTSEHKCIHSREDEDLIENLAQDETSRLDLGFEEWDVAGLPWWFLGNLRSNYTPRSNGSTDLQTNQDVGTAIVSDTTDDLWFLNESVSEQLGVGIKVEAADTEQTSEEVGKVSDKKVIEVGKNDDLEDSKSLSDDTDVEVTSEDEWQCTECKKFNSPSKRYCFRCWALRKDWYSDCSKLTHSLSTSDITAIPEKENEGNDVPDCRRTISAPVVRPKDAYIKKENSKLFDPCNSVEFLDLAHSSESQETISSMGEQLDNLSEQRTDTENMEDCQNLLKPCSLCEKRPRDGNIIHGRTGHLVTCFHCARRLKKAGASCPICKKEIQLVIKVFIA
Target sequence (Q00987 whole entry, looked up): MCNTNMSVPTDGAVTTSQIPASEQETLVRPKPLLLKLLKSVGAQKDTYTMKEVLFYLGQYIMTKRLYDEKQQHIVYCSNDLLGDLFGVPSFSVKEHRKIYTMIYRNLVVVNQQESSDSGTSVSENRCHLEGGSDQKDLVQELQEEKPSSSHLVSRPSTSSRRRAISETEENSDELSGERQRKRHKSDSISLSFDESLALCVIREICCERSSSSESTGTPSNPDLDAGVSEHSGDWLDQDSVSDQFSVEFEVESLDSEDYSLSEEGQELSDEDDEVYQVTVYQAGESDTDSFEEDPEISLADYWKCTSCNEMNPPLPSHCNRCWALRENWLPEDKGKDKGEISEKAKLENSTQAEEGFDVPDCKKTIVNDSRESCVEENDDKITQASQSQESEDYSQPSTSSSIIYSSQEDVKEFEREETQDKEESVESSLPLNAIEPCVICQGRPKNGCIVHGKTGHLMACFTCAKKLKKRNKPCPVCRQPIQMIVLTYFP
Beta cell apopt – beta cell apoptosis inhibition. INS-1E cytokine-induced death, ATP luminescence, 48 h; percent of positive-control rescue, neutral wells zero. protection from apoptosis, % (test concentration not listed). actives 0.8% (n = 300,000). AID 435005;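 active = Every replicate reaches about 75%, or at least half do and their mean reaches it too, limit read from the data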;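 also: 0% = cytokine-treated negative control wells and 100% = positive control rescue; higher means more ATP so stronger rescue from cytokine killing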
Gli-Sufu confirm – Gli-SUFU antagonism confirmation, single concentration; Sufu-KO-LIGHT cells, Gli luciferase reporter, luminescence; shares compounds with Gli-Sufu block; actives 40% (n = 2,500); inhibition, % at 5 µM;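 active = mean inhibition at 5 µM reaching about 45%, limit read from the data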;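 also: plate controls were DMSO-treated cells for no effect and wells lacking cells for full effect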
Gli cytotox – cytotoxicity counter-screen for Gli-SUFU antagonists; shares compounds with Gli-Sufu block; Sufu-KO-LIGHT cells cytotoxicity, ATP luminescence; cytotoxicity, % at 5 µM; actives 32% (n = 2,500); AID 651994;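 active = mean cytotoxicity at 5 µM above about 25%, limit read from the data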;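 also: cells exposed to compound overnight for roughly 16 to 18 hours; plate controls were DMSO wells with cells for no effect and medium without cells for full effect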
Wnt3a counter – Wnt3a reporter inhibition counter-screen. shares compounds with Gli-Sufu block. Wnt-LIGHT cells, Wnt3a-driven luciferase reporter, luminescence. inhibition, % at 6.25 µM. actives 20% (n = 2,500);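 active = mean inhibition above about 25%, limit read from the data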
Starred values were filed as active, the others as inactive. In the library only some 4% were active in any assay of this set; here they are far more common.

What do the screens show for `Cc1cc(C2N=C(N)Nc3nc4ccccc4n32)c(C)n1-c1ccccc1Cl` (centres undefined)?
697 NFkB inh: -24; Jurkat NFkB inh: 2; Gli-Sufu block: -3; Mdm2 MdmX PPI: 24; Beta cell apopt: -8

Results for COc1ccc(NC(=O)c2cc3ccccc3oc2=O)c(OC)c1 ?
697 NFkB inh: -56; Jurkat NFkB inh: -69; Gli-Sufu block: 5; Mdm2 MdmX PPI: -10; Beta cell apopt: -3

How did S=C(NCc1ccc(Cl)cc1)Nc1ccccc1Cl do in these assays?
697 NFkB inh: -1; Jurkat NFkB inh: 1; Gli-Sufu block: -3; Mdm2 MdmX PPI: -9; Beta cell apopt: 1

What do the screens show for `Cc1ccc(C2N(c3ccccc3)C(=S)N3CCCN23)cc1` (centres undefined)?
697 NFkB inh: -11; Jurkat NFkB inh: 2; Gli-Sufu block: 99*; Mdm2 MdmX PPI: 23; Beta cell apopt: -2; Gli-Sufu confirm: 14; Gli cytotox: 9; Wnt3a counter: 2

Results for COc1ccc(N2C(=O)c3ccc(C(=O)OC(C)C)cc3C2=O)cc1 ?
697 NFkB inh: 11; Jurkat NFkB inh: 1; Gli-Sufu block: 91*; Mdm2 MdmX PPI: 4; Beta cell apopt: 0; Gli-Sufu confirm: 21; Gli cytotox: 20; Wnt3a counter: 22

What do the screens show for `CCOC(=O)CSc1c(-c2cccs2)[nH]c2ccccc12`?
697 NFkB inh: 2; Jurkat NFkB inh: 3; Gli-Sufu block: 52; Mdm2 MdmX PPI: 27; Beta cell apopt: -10; Gli-Sufu confirm: 65*; Gli cytotox: 4; Wnt3a counter: 14

Results for Cc1ccc(NS(=O)(=O)c2ccc(-c3ccc(=O)[nH]n3)o2)cc1Cl ?
697 NFkB inh: -3; Jurkat NFkB inh: 7; Gli-Sufu block: 54; Mdm2 MdmX PPI: -30; Beta cell apopt: -7; Gli-Sufu confirm: 9; Gli cytotox: -4; Wnt3a counter: 5

What do the screens show for `COc1ccc(/C=N/N2CCN(c3ccccc3OC)CC2)cc1OC`?
697 NFkB inh: 4; Jurkat NFkB inh: -5; Gli-Sufu block: -10; Mdm2 MdmX PPI: 10; Beta cell apopt: -4

What do the screens show for `Cc1csc(NC(=O)CSCC(=O)Nc2ccccc2)n1`?
697 NFkB inh: -3; Jurkat NFkB inh: -20; Gli-Sufu block: 99*; Mdm2 MdmX PPI: 16; Gli-Sufu confirm: 16; Gli cytotox: 6; Wnt3a counter: 0

How did Cc1onc(-c2ccccc2Cl)c1C(=O)N1CCCCCC1 do in these assays?
697 NFkB inh: 3; Jurkat NFkB inh: 8; Gli-Sufu block: 59*; Mdm2 MdmX PPI: 20; Gli-Sufu confirm: 24; Gli cytotox: 4; Wnt3a counter: 4

Results for CC[n+]1c(/C=C/N(C)c2ccccc2)oc2ccc(F)cc21 ?
697 NFkB inh: -28; Jurkat NFkB inh: 17; Gli-Sufu block: 82*; Mdm2 MdmX PPI: 22; Beta cell apopt: 53; Gli-Sufu confirm: 84*; Gli cytotox: 26*; Wnt3a counter: 70*

What do the screens show for `C=CCNc1nc2c(c(=O)n(C)c(=O)n2C)n1CCCCCC`?
697 NFkB inh: 7; Jurkat NFkB inh: 48; Gli-Sufu block: 69*; Mdm2 MdmX PPI: 8; Gli-Sufu confirm: 75*; Gli cytotox: 36*; Wnt3a counter: 40*

Results for COc1cc2ccc(=O)oc2c(O[C@@H]2O[C@H](CO)[C@@H](O)[C@H](O)[C@H]2O)c1O ?
697 NFkB inh: 13; Jurkat NFkB inh: 11; Gli-Sufu block: 3; Mdm2 MdmX PPI: -7; Beta cell apopt: -1; Gli-Sufu confirm: 22; Gli cytotox: 6; Wnt3a counter: -4

What do the screens show for `CC(=O)c1c(C)oc2ccc(N(C(C)=O)S(=O)(=O)c3ccc(Br)cc3)cc12`?
697 NFkB inh: -6; Jurkat NFkB inh: 20; Gli-Sufu block: 11; Mdm2 MdmX PPI: 45; Beta cell apopt: 39

What do the screens show for `Cc1c(C(=O)N2c3ccccc3Sc3ccccc32)cccc1[N+](=O)[O-]`?
697 NFkB inh: -8; Jurkat NFkB inh: 2; Gli-Sufu block: 96*; Mdm2 MdmX PPI: 14; Beta cell apopt: -7; Gli-Sufu confirm: 36; Gli cytotox: 8; Wnt3a counter: -20

Results for CCOC(=O)C(=O)NCC(c1cccs1)S(=O)(=O)c1ccc(Cl)cc1 (centres undefined) ?
697 NFkB inh: -8; Jurkat NFkB inh: -2; Gli-Sufu block: 55; Mdm2 MdmX PPI: -15; Beta cell apopt: -2; Gli-Sufu confirm: 32; Gli cytotox: 15; Wnt3a counter: 21

Results for CCOC(=O)Cn1c(COc2ccccc2OC)[n+](C)c2ccccc21 ?
697 NFkB inh: 3; Jurkat NFkB inh: 8; Gli-Sufu block: 52; Mdm2 MdmX PPI: 32; Beta cell apopt: 1; Gli-Sufu confirm: 18; Gli cytotox: 14; Wnt3a counter: 18

How did COC(=O)CNC(=O)C(C)NC(=O)OCc1ccccc1 (centres undefined) do in these assays?
697 NFkB inh: -5; Jurkat NFkB inh: 9; Gli-Sufu block: 99*; Mdm2 MdmX PPI: -5; Beta cell apopt: -3; Gli-Sufu confirm: 34; Gli cytotox: 4; Wnt3a counter: -2

Results for Cc1ccc(S(=O)(=O)N2C[C@@H]3CCCC[C@@H]3[C@@H](C)[C@H]2c2cn(Cc3ccccc3)c3ccccc23)cc1 ?
697 NFkB inh: 26; Gli-Sufu block: 88*; Mdm2 MdmX PPI: 20; Gli-Sufu confirm: 85*; Gli cytotox: 32*; Wnt3a counter: 7

What do the screens show for `O=C(CN1CCN(S(=O)(=O)c2ccccc2)CC1)NCc1ccccc1`?
697 NFkB inh: -9; Jurkat NFkB inh: -5; Gli-Sufu block: 1; Mdm2 MdmX PPI: 10; Beta cell apopt: -2

How did COc1cc([N+](=O)[O-])cc(/C=N/NC(=O)C(O)(c2ccccc2)c2ccccc2)c1O do in these assays?
697 NFkB inh: -6; Jurkat NFkB inh: 10; Gli-Sufu block: -1; Mdm2 MdmX PPI: 27

What do the screens show for `O=C(CCc1ccccc1)NC1(Cc2ccccc2)CCN(CCCc2ccccc2)C1=O` (centres undefined)?
697 NFkB inh: 9; Jurkat NFkB inh: 5; Gli-Sufu block: 23; Mdm2 MdmX PPI: 16; Beta cell apopt: 45

How did COc1cccc(OC)c1/C(O)=C(\C#N)c1nc2ccccc2[nH]1 do in these assays?
697 NFkB inh: 4; Jurkat NFkB inh: -2; Gli-Sufu block: 51; Mdm2 MdmX PPI: -9; Beta cell apopt: -8; Gli-Sufu confirm: 19; Gli cytotox: 22; Wnt3a counter: -7

What do the screens show for `Cc1c(C(=O)OCC(=O)NC(C)c2ccccc2)oc2ccccc12` (centres undefined)?
697 NFkB inh: 13; Jurkat NFkB inh: -13; Gli-Sufu block: 1; Mdm2 MdmX PPI: 12; Beta cell apopt: -3
